Several values for one entry are separate records, joined by “and”; a condition that tells them apart may be missing. Equal values may be shown once. Among all 410,000 compounds or so, about 2,400 (0.59%) were called active. No stated cut-off is given here; in the data, active means max activation above about 30%; inactive means the rest. The list comes from a sample in which actives are over-represented; it also holds similar structures and randomly drawn compounds.

Chain of D(3) dopamine receptor (Homo sapiens) (P35462 whole entry, looked up): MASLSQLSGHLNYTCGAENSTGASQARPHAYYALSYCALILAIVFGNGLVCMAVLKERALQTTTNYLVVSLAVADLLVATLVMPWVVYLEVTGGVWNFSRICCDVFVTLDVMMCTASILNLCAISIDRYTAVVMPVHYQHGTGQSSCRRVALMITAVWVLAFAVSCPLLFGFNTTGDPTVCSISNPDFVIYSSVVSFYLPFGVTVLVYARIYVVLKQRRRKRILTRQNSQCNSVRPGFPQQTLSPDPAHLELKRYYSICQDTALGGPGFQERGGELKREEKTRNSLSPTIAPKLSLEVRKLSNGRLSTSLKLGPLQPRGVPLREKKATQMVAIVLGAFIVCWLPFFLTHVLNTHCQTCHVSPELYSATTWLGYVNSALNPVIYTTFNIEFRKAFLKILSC

This experiment concerns the target D(3) dopamine receptor (Homo sapiens) (UniProt P35462). The experiment in a line: qHTS of D3 Dopamine Receptor Agonist: qHTS. Further: 0% is about no effect. To be noted: D3R DiscoveRx beta-arrestin cells, luminescence, 90 min; stronger effect = higher value. From the text: D3 DARs represent a very important target for the treatment of several neuropsychiatric disorders. Indeed, one of the most promising therapeutic applications for the D3 DAR is in the area of addiction and related disorders. […] These findings have been observed with a number of addictive substances including cocaine, amphetamine, nicotine, and alcohol. […] Antagonism of the D3 DAR may also be therapeutic in the treatment of schizophrenia or psychosis. […] Since the D3 DAR is expressed in areas of the CNS associated with the control of mood and emotion, it has been hypothesized that selective antagonism of the D3 DAR may be effective in treating psychosis without inducing the motor side effects typically seen with D2 DAR antagonists.
This part of the project aims to discover novel agonist.
NIH Chemical Genomics Center [NCGC]
NIH Molecular Libraries Probe Centers Network [MLPCN]
Assay Submitter (PI): David Sibley, NINDS
Freshly passaged cells are plated in 1536 well white, solid bottom plates at a density of 1500 cells/well in 3microl of complete media. After an overnight incubation at 37 degrees C in 5% CO2, cells are loaded with 23nl of test compound from the compound library (as well as dopamine controls) using a 1536 pintool and incubated at 37 degrees C for 90 minutes. Two microliters of DiscoveRx reagent is then added to all cells, and they are incubated for an additional 30 - 60 minutes at room temperature. Following incubation, luminescence is measured on a ViewLux CCD-based luminometer reader using a 20 sec exposure time.
Background: Quantitative high-throughput screening tests each substance at several concentrations.
Take `O=c1[nH]c(CN2CC=C(c3ccccc3)CC2)nc2scc(-c3cccs3)c12`: the max activation was 53.9% (active).
Under `COC12CC[C@@]3(C[C@@H]1C(C)(O)C(C)(C)C)[C@H]1Cc4ccc(O)c5c4[C@@]3(CCN1CC1CC1)[C@H]2O5` (stereo not given in full) stands 6.77% (inactive).
Under `COc1cc(C[C@H](C)N)c(OC)cc1Br` stands -14.5% (inactive); under `C#C[C@]1(OC(=O)CCCCCC)CC[C@H]2[C@@H]3CCC4=CC(=O)CC[C@@H]4[C@H]3CC[C@@]21C`, 26.4% (inactive).
For `O=S(=O)(O)C(F)(F)C(F)(F)C(F)(F)C(F)(F)F` the value was -6.51% (inactive); for `O=P1(N(CCCl)CCCl)NC(OO)CCO1` (stereo not given), 1.75% (inactive); for `C[C@]12CC[C@H](O)C[C@H]1CC[C@@H]1C2CC[C@]2(C)[C@@H](C3=CC(=O)OC3)[C@@H](O)C[C@]12O` (stereo not given in full), 51.5% (active).
As to `COC1C(O)C(C)OC(OC2CCC3(C=O)C(CCC4C3CCC3(C)C(C5=CC(=O)OC5)CCC43O)C2)C1O` (stereo not given), the max activation was 1.37% (inactive).
On to `CCCCC1C(=O)NC(=O)N(C2CCCCC2)C1=O` (stereo not given), for which the max activation is -3.28% (inactive).
Turning to `O=C1C[C@@H]2OCC=C3CN4CC[C@]56c7ccccc7N1[C@H]5[C@H]2[C@H]3C[C@H]46` (tested in a mixture with another compound), the max activation is 11.4% (inactive) and 8.18% (inactive).

The values are drawn from PubChem BioAssay AID652048 (National Center for Advancing Translational Sciences (NCATS), 2013).
